Publication PMC7819943, “Rice protein-binding microarrays: a tool to detect cis-acting elements near promoter regions in rice”
In all, about 39,000 sequences were measured (“fluorescence intensity (a.u.)”: median about 4,300, highest 2% from about 39,000 on). Only a selection was taken, and the highest values are over-represented in it overall.

What follows are sequences tested against T1, OsSMF1 (Oryza sativa, UniProt Q6ZLB0 1-436) (assay: protein-binding microarray (RPBM); PBS, 2% BSA, 51.3 ng/ul salmon testes DNA, 50 uM zinc acetate, 200 nM TF, 25 C, 1 h; high values mean tight binding). Conditions: protein: recombinant; tags: N-terminal polyhistidine and DsRed monomer fusion (pET32a); chain copies: 2; label: CyDye5-dUTP incorporated in the synthesized complementary strand; 3' TTTTT single-stranded linker to array surface; dsDNA, one strand shown.
T1 sequence: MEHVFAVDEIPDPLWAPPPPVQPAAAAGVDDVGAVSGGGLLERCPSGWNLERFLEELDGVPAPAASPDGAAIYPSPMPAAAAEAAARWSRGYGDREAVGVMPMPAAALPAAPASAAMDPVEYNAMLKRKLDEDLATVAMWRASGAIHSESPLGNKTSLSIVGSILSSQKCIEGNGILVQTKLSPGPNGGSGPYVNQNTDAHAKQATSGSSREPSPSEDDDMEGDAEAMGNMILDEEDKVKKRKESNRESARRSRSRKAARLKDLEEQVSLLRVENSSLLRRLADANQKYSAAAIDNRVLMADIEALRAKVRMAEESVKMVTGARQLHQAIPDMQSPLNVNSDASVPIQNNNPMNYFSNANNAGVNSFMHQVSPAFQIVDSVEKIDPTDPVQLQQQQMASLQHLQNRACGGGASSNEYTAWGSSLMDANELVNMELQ
Summary of the method: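 Binding signal here means per-feature fluorescence intensity in arbitrary units. The values were read on an Axon 4000B scanner after a custom Agilent array, double-stranded by primer extension with Cy5-dUTP, was incubated with 200 nM protein at 25 °C for 1 h in PBS with 2% BSA, salmon testes DNA and 50 µM zinc acetate, then washed. The proteins were transcription factors with an N-terminal polyhistidine tag and DsRed, expressed in E. coli BL21-CodonPlus and purified on Ni–NTA.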
“TTAATCACTTCTCAAACTTTTAATGCAATGACTTGTGAACCGGAGTCACCTAGTGCAG” was tested, and the binding signal was 3420 fluorescence intensity (a.u.).
For “AGTTCATTATCATCATGTAATGAATCATCATGAATCCAAACGGAGTCACCTAGTGCAG”, the binding signal was 3280 fluorescence intensity (a.u.).
With “TTCAAGTCCACATGGTGCTGACGTGAAACTGTCACATACACGGAGTCACCTAGTGCAG” the binding signal was 7250 fluorescence intensity (a.u.).
For “TTTTGGATGCAGCATATGGTTGTCCCGATGCAAAATCCTCCGGAGTCACCTAGTGCAG”, the binding signal was 4530 fluorescence intensity (a.u.).
With “CTCCTCTCCGATGAAGACCTGCCACCGGTCTGAACCATCTCGGAGTCACCTAGTGCAG” the binding signal was 64300 fluorescence intensity (a.u.).
With “TGTCCCCGCGCATCCGCGGACGTGGCTGGGCAACTGCTCGCGGAGTCACCTAGTGCAG” the binding signal was 8030 fluorescence intensity (a.u.).
In the case of “ACGGGCCGTGCTTGGGCCAGCGGCTCGGCACGTGGGCCGGCGGAGTCACCTAGTGCAG”, the binding signal is reported as 3480 fluorescence intensity (a.u.).
With “TTTAGTAGTTTGAAAAGCATACGCGCGGAAACCGAGCAAGCGGAGTCACCTAGTGCAG” the binding signal was 3190 fluorescence intensity (a.u.).
With “CGAGTTTAGAATCCACACCATGATTACATGTAAACAACGTCGGAGTCACCTAGTGCAG” the binding signal was 44700 fluorescence intensity (a.u.).
In the case of “AGTGCTAGTCATCACTGTATTAGATTTAGGAATCTCTTCTCGGAGTCACCTAGTGCAG”, the binding signal is reported as 3600 fluorescence intensity (a.u.).
“GTCGCGCGCTTGGTGGCTTGCAAGAACCAGCTCCACCGCGCGGAGTCACCTAGTGCAG” was tested, and the binding signal was 3300 fluorescence intensity (a.u.).
With “CGGTGCGAGGTACTACGTCAAGGCGTACGAGGCCAGGTACCGGAGTCACCTAGTGCAG” the binding signal was 3140 fluorescence intensity (a.u.).
“GCACCTCGTTAGGCTTCATGGTCATGGCTCGTCGCTGACGCGGAGTCACCTAGTGCAG” was tested, and the binding signal was 6120 fluorescence intensity (a.u.).
With “ATAAATACCAGCTTTCCAACCATCACTTATTCACTTGCCCCGGAGTCACCTAGTGCAG” the binding signal was 3740 fluorescence intensity (a.u.).
In the case of “CGTCCACGTCCATCTCCGCCGCTGACAGCACCAGCTCTTCCGGAGTCACCTAGTGCAG”, the binding signal is reported as 5020 fluorescence intensity (a.u.).
In the case of “TTGGCGTGACTAGGCGCAATTTCTGCAAATTGGAGCTCGGCGGAGTCACCTAGTGCAG”, the binding signal is reported as 7820 fluorescence intensity (a.u.).
For “TATATATATATATATATATAAAGTGTATGACATGTGATCACGGAGTCACCTAGTGCAG”, the binding signal was 3970 fluorescence intensity (a.u.).
For “CGACCTGAGGTTGGCGGTCGGCATGACGTCACGGGTGGGACGGAGTCACCTAGTGCAG”, the binding signal was 24200 fluorescence intensity (a.u.).
With “TTTTCATAAATGCTCCTTTGAAACAAATGATTTTACCCTACGGAGTCACCTAGTGCAG” the binding signal was 43000 fluorescence intensity (a.u.).
In the case of “GTTTAATGGGTTGATGTGGCATGCTTACATATAGGTTTTACGGAGTCACCTAGTGCAG”, the binding signal is reported as 5830 fluorescence intensity (a.u.).
With “TTAGCCATTGCTACTTGCTTGCAGCGCGCGTGTCGGCTAGCGGAGTCACCTAGTGCAG” the binding signal was 25300 fluorescence intensity (a.u.).
“ACCGATGCCATCATCCACGTCATCGTCCACGTGTCACCCACGGAGTCACCTAGTGCAG” was tested, and the binding signal was 45100 fluorescence intensity (a.u.).
For “CTCTAAATTTGTGCAGATGTGTCACCTAGATCCCTGAACTCGGAGTCACCTAGTGCAG”, the binding signal was 4340 fluorescence intensity (a.u.).
“CTGTTTCGCTGACGTGACGCCTACGTGGCATCCCAGTCATCGGAGTCACCTAGTGCAG” was tested, and the binding signal was 40300 fluorescence intensity (a.u.).
For “TTATTGGTGGATGCCTCTGAGTCGGATGTGGGTCGTACAACGGAGTCACCTAGTGCAG”, the binding signal was 3660 fluorescence intensity (a.u.).
With “TTGTAAGCTCAGCCTAGATAGAGTGAAGATATTTTATTGGCGGAGTCACCTAGTGCAG” the binding signal was 49700 fluorescence intensity (a.u.).
With “ACCTAAACGAGCCAACACGCACGCTCATCGCATCTTTGCGCGGAGTCACCTAGTGCAG” the binding signal was 3810 fluorescence intensity (a.u.).
For “TCCTTCAAGAATCCTATACTTCTTAAATCAGGAACATAATCGGAGTCACCTAGTGCAG”, the binding signal was 8910 fluorescence intensity (a.u.).
With “CCTCCTCGCTGCCCAGCCACCGCCGCCCTCCCGTCCCGCGCGGAGTCACCTAGTGCAG” the binding signal was 3490 fluorescence intensity (a.u.).
For “CTTGGCCGTGGCCGCTGACATGGCATCACCTCATCCGCAACGGAGTCACCTAGTGCAG”, the binding signal was 4320 fluorescence intensity (a.u.).
With “TCTTTTCTAAGTCATGTTAGACCAATAGAGATTTCTCAAACGGAGTCACCTAGTGCAG” the binding signal was 27600 fluorescence intensity (a.u.).
With “ATCTTCTTCTTCATCGCTGTGCAGCTACACACTCTCACTGCGGAGTCACCTAGTGCAG” the binding signal was 3180 fluorescence intensity (a.u.).
With “AAAATTCGAATCAGGCGGAGCCACCTCACCTCGCCGCGGCCGGAGTCACCTAGTGCAG” the binding signal was 5020 fluorescence intensity (a.u.).
In the case of “AGGGAAAAGAGGAGACGGGAGGAAAGGAACGGAGGAGATGCGGAGTCACCTAGTGCAG”, the binding signal is reported as 3340 fluorescence intensity (a.u.).
In the case of “GGGAGGAAGAAGAAAGGGAGAGAGAGGGGATGACATGTGGCGGAGTCACCTAGTGCAG”, the binding signal is reported as 5680 fluorescence intensity (a.u.).
For “ACTCCCCTCCCCGCCACGTCGCCATTCTTCCCGCTCCTGACGGAGTCACCTAGTGCAG”, the binding signal was 11800 fluorescence intensity (a.u.).
In the case of “GCGCTGACGTGTCGCTATCCTACTGGAACACACCACGTCACGGAGTCACCTAGTGCAG”, the binding signal is reported as 46500 fluorescence intensity (a.u.).
With “CCCTCAAGGGCTCAAAACACTCAAACAGTTCTACATATATCGGAGTCACCTAGTGCAG” the binding signal was 57600 fluorescence intensity (a.u.).
With “AATGTAAGTCATTCTAGCATTTCTCATTAACATCAATATGCGGAGTCACCTAGTGCAG” the binding signal was 3240 fluorescence intensity (a.u.).
With “AATATTTACATTACTAAATTAGTTTTATTAAATTAATAATCGGAGTCACCTAGTGCAG” the binding signal was 19800 fluorescence intensity (a.u.).
“TTATTAGCAACCACCGTCACATATAAATTAATATGTGCCGCGGAGTCACCTAGTGCAG” was tested, and the binding signal was 3710 fluorescence intensity (a.u.).
In the case of “TTTGCATGCTTCATTACCACCTTCATCCACGTTGAAAGTACGGAGTCACCTAGTGCAG”, the binding signal is reported as 4160 fluorescence intensity (a.u.).
With “GTTCAATTCCTGCTGGATGCACGTGAACCGGAACGTTCCACGGAGTCACCTAGTGCAG” the binding signal was 52000 fluorescence intensity (a.u.).
For “GTCAAAACCGCCACGTAGACGCCACGTCATCGAAACCGCCCGGAGTCACCTAGTGCAG”, the binding signal was 40400 fluorescence intensity (a.u.).
